In PubChem BioAssay (NCI):
This is part of a sample that, as a whole, favours compounds with a hit. Of some 83,000 tested, about 20% had one in any assay.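 Note: values are percent growth. 100 is the growth of untreated cells, values between 100 and 0 indicate rising inhibition; between -100 and 0 indicates cell death.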 Unmarked numbers belong to inactive results. Activity calls are given as the source filed them. The calls were made as follows: active = growth percent below 10; inactive = the rest.

Experiments:
Assay in all cases: NCI-60 one-dose screen, 48 h (100 = growth as untreated, 0 = no growth, -100 = all killed)
Conditions in all cases: 10 µM
[1] = tested on: NCI-H23 lung
[2] = tested on: NCI-H226 lung
[3] = tested on: HOP-62 NSCLC
[4] = tested on: NCI-H460 lung
[5] = tested on: HOP-92 NSCLC
[6] = tested on: NCI-H522 lung
[7] = tested on: A549/ATCC NSCLC
[8] = tested on: 786-0 renal
[9] = tested on: COLO 205 colon
[10] = tested on: DU-145 prostate
[11] = tested on: K-562 leukemia
[12] = tested on: MALME-3M melanoma
[13] = tested on: MDA-MB-231 breast
[14] = tested on: RXF 393 renal
[15] = tested on: SF-268 CNS
[16] = tested on: SF-295 CNS
[17] = tested on: SF-539 CNS
[18] = tested on: UACC-257 melanoma
[19] = tested on: M14 melanoma

O=C(CN(C1CCCCC1)C1CCCCC1)Nc1ccc(S(=O)(=O)c2ccc(NC(=O)CN(C3CCCCC3)C3CCCCC3)cc2)cc1
growth [1]: -36.6% (active) | growth [2]: 0.397% (active) | growth [3]: -21.4% (active) | growth [4]: -9.66% (active) | growth [5]: -86.7% (active) | growth [6]: -74.4% (active) | growth [7]: 2.61% (active) | growth [8]: -82.7% (active) | growth [9]: -70.6% (active) | growth [10]: -47.9% (active) | growth [11]: -29.8% (active) | growth [12]: -67.4% (active) | growth [13]: -49.4% (active) | growth [14]: -61.4% (active) | growth [15]: -7.58% (active) | growth [16]: 14.4% | growth [17]: -89.9% (active) | growth [18]: -17.9% (active) | growth [19]: -59.4% (active)

CCNCC(=O)Nc1ccc(C(=O)OCC)cc1
growth [1]: 99.9% | growth [2]: 109% | growth [3]: 90.5% | growth [4]: 99.5% | growth [5]: 113% | growth [6]: 88.7% | growth [7]: 103% | growth [8]: 89.6% | growth [9]: 108% | growth [10]: 104% | growth [11]: 96.6% | growth [12]: 110% | growth [13]: 119% | growth [14]: 124% | growth [15]: 93.6% | growth [16]: 102% | growth [17]: 100% | growth [18]: 96.7% | growth [19]: 102%

C=CCN(CC=C)C(=O)[C@H](CC)[C@@H]1CC[C@@H](C)[C@@H]([C@H](C)[C@@H](O)[C@@H](C)C(=O)[C@H](CC)C2O[C@]3(C=C[C@@H](O)[C@]4(CC[C@@](C)([C@H]5CC[C@](O)(CC)[C@H](C)O5)O4)O3)[C@H](C)C[C@@H]2C)O1 (some centres undefined)
growth [1]: 6.23% (active) | growth [2]: -0.687% (active) | growth [3]: 12% | growth [4]: 3.23% (active) | growth [5]: -23.9% (active) | growth [6]: -2.7% (active) | growth [7]: 11.5% | growth [8]: 20% | growth [9]: -62.4% (active) | growth [10]: 53.7% | growth [11]: 14.3% | growth [12]: -22.4% (active) | growth [13]: -36.3% (active) | growth [14]: -1.56% (active) | growth [15]: 41.7% | growth [16]: -16% (active) | growth [17]: 29.1% | growth [18]: 7.88% (active) | growth [19]: 17.9%

CCOC(=O)c1cc(C(=O)c2cc(OC)c(OC)c(OC)c2)n2ncc3ccccc3c12
growth [1]: 82.5% | growth [2]: 95.1% | growth [3]: 89.5% | growth [4]: 51.3% | growth [5]: 81.6% | growth [6]: 39.6% | growth [7]: 54.8% | growth [8]: 94.5% | growth [9]: 60.4% | growth [10]: 83.6% | growth [11]: 23% | growth [12]: 70.5% | growth [13]: 98.7% | growth [14]: 88.3% | growth [15]: 84% | growth [16]: 72.5% | growth [17]: 86.7% | growth [18]: 57.1% | growth [19]: 50.2%

CN(C)CCCOc1ccccc1NC1=C(Cl)C(=O)C(Nc2ccccc2OCCCN(C)C)=C(Cl)C1=O
growth [1]: -48.5% (active) | growth [2]: -81% (active) | growth [3]: -96.9% (active) | growth [4]: -20.6% (active) | growth [5]: -57.1% (active) | growth [6]: -67.2% (active) | growth [7]: -55.6% (active) | growth [8]: -95.4% (active) | growth [9]: -64.9% (active) | growth [10]: -97.2% (active) | growth [11]: -25.3% (active) | growth [12]: -77.6% (active) | growth [13]: -71.9% (active) | growth [14]: -98.2% (active) | growth [15]: -88.1% (active) | growth [16]: -58.8% (active) | growth [17]: -96.6% (active) | growth [18]: -92.9% (active) | growth [19]: -68.8% (active)

Cc1c(Cl)cccc1NC(=O)CN1CCOCC1
growth [1]: 95.9% | growth [2]: 106% | growth [3]: 93% | growth [4]: 100% | growth [5]: 118% | growth [6]: 75.1% | growth [7]: 106% | growth [8]: 99.7% | growth [9]: 108% | growth [10]: 102% | growth [11]: 91.6% | growth [12]: 92.6% | growth [13]: 106% | growth [14]: 117% | growth [15]: 97.1% | growth [16]: 99.3% | growth [17]: 106% | growth [18]: 108% | growth [19]: 94.9%

Clc1nc2ccc(Br)cc2cc1-c1nc2ccccc2[nH]1
growth [1]: 90.6% | growth [2]: 98.5% | growth [3]: 81.3% | growth [4]: 73.2% | growth [5]: 71.3% | growth [6]: 53.1% | growth [7]: 17.2% | growth [8]: 91% | growth [9]: 107% | growth [10]: 99.4% | growth [11]: 86.1% | growth [12]: 97.2% | growth [13]: 64.6% | growth [14]: 10.6% | growth [15]: 59.3% | growth [16]: 86.7% | growth [17]: 107% | growth [18]: 102% | growth [19]: 105%

COc1ccc(/C(C#N)=C/c2cccc(OC)c2OC)cc1
growth [1]: 80% | growth [2]: 89% | growth [3]: 88% | growth [4]: 108% | growth [5]: 86.4% | growth [6]: 58.8% | growth [7]: 67.5% | growth [8]: 93.8% | growth [9]: 88.8% | growth [10]: 106% | growth [11]: 33.3% | growth [12]: 73.2% | growth [13]: 83.3% | growth [14]: 85.7% | growth [15]: 92.5% | growth [16]: 75.3% | growth [17]: 94.6% | growth [18]: 78% | growth [19]: 86%

CNS(=O)(=O)Oc1ccc(-c2sc3cc(OS(=O)(=O)NC)ccc3c2C(=O)c2ccc(OCCN3CCCCC3)cc2)cc1
growth [1]: 65.6% | growth [2]: 84.4% | growth [3]: 79.8% | growth [4]: 42.4% | growth [5]: 64.2% | growth [6]: 78.7% | growth [7]: 62.4% | growth [8]: 73.5% | growth [9]: 77.9% | growth [10]: 98.2% | growth [11]: 9.88% (active) | growth [12]: 57.7% | growth [13]: 79.1% | growth [14]: 38.8% | growth [15]: 87.9% | growth [16]: 89.3% | growth [17]: 65% | growth [18]: 70% | growth [19]: 65.7%

CC(C)(C)OC(=O)N1CCc2c(sc3ncnc(N/N=C/c4cccc(Br)c4)c23)C1
growth [1]: 55.3% | growth [2]: 67.3% | growth [3]: 45.1% | growth [4]: 20.9% | growth [5]: 75.6% | growth [6]: 34.2% | growth [7]: 45.7% | growth [8]: 50.7% | growth [9]: 13.1% | growth [10]: 62.4% | growth [11]: 19.3% | growth [12]: 66.9% | growth [13]: 49.9% | growth [14]: 63.5% | growth [15]: 63.9% | growth [16]: 64.7% | growth [17]: 53.3% | growth [18]: 80.8% | growth [19]: 43%

CN1C(=O)C2(Nc3cc(Cl)ccc3S2)c2cc(Cl)ccc21 (centres undefined)
growth [1]: 82.7% | growth [2]: 80% | growth [3]: 101% | growth [4]: 95.2% | growth [5]: 71.7% | growth [6]: 95.2% | growth [7]: 97.3% | growth [8]: 102% | growth [9]: 93.2% | growth [10]: 104% | growth [11]: 75.4% | growth [12]: 113% | growth [13]: 69.3% | growth [14]: 106% | growth [15]: 93.8% | growth [16]: 99.3% | growth [17]: 106% | growth [18]: 101% | growth [19]: 102%

O=[N+]([O-])c1ccc2ncccc2c1Cl
growth [1]: 86.7% | growth [2]: 109% | growth [3]: 44.5% | growth [4]: 93.1% | growth [5]: 99% | growth [6]: 41.3% | growth [7]: 99.9% | growth [8]: 63.5% | growth [9]: -69.2% (active) | growth [10]: -26% (active) | growth [11]: 12.1% | growth [12]: 69% | growth [13]: 21.2% | growth [14]: 91.2% | growth [15]: 38.9% | growth [16]: -0.464% (active) | growth [17]: 12.9% | growth [18]: 62.2% | growth [19]: 49.5%

COc1ccc(-c2cc(-c3ccc(Cl)cc3)nc(SCCCC(=O)NO)n2)cc1OC
growth [1]: -8.91% (active) | growth [2]: -5.3% (active) | growth [3]: 2.14% (active) | growth [4]: -17.7% (active) | growth [5]: -0.324% (active) | growth [6]: -5.35% (active) | growth [7]: 8.3% (active) | growth [8]: 4.57% (active) | growth [9]: 6.86% (active) | growth [10]: 14.2% | growth [11]: 3.01% (active) | growth [12]: 6.86% (active) | growth [13]: 6.55% (active) | growth [14]: -38.2% (active) | growth [15]: 8.6% (active) | growth [16]: -32.6% (active) | growth [17]: -35.7% (active) | growth [18]: 16.1% | growth [19]: -40.2% (active)

CC(C)(C)OC(=O)N1CCc2c(sc3ncnc(N/N=C/c4ccc(Br)cc4)c23)C1
growth [1]: 71.8% | growth [2]: 79% | growth [3]: 69% | growth [4]: 39.6% | growth [5]: 94.4% | growth [6]: 35.6% | growth [7]: 50.2% | growth [8]: 76.5% | growth [9]: 41% | growth [10]: 92.6% | growth [11]: 15.1% | growth [12]: 51.3% | growth [13]: 73.2% | growth [14]: 66.4% | growth [15]: 82.2% | growth [16]: 49% | growth [17]: 60.7% | growth [18]: 73.4% | growth [19]: 47.7%

O=S(=O)(Oc1ccc(-c2ccc3sccc3c2)cc1)c1ccc(F)cc1
growth [1]: 87.6% | growth [2]: 94.5% | growth [3]: 111% | growth [4]: 103% | growth [5]: 105% | growth [6]: 87.7% | growth [7]: 94% | growth [8]: 96.3% | growth [9]: 111% | growth [10]: 104% | growth [11]: 78.7% | growth [12]: 106% | growth [13]: 108% | growth [14]: 110% | growth [15]: 108% | growth [16]: 96.4% | growth [17]: 110% | growth [18]: 106% | growth [19]: 113%

CCOC(=O)C1C(C(=O)OCC)C2C(=O)C3C(C(=O)OCC)C(C(=O)OCC)C3C(=O)C12 (centres undefined)
growth [1]: 98.9% | growth [2]: 100% | growth [3]: 96.2% | growth [4]: 103% | growth [5]: 104% | growth [6]: 104% | growth [7]: 100% | growth [8]: 103% | growth [9]: 120% | growth [10]: 110% | growth [11]: 94.2% | growth [12]: 106% | growth [13]: 110% | growth [14]: 112% | growth [15]: 101% | growth [16]: 101% | growth [17]: 105% | growth [18]: 108% | growth [19]: 110%
